Consider six compounds from PubChem BioAssay (EPA / NIEHS).

More than one record can exist for a structure, and the calls need not agree. Activity calls are given as the source filed them. Rule for the calls: active = hit-call score of the fitted dose curve at least 0.9, where 1 is the maximum; inactive = score below 0.9.

Read-out in assay [1]: Vascular cell adhesion molecule 1 (VCAM1), VCAM1 (gene 7412)
Briefly: BSK_4H_VCAM1: BioMAP Diversity Plus: 4H Assay for Vascular cell adhesion molecule 1 (VCAM1) Biomarker Activity (AID 2283033).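 For outcome: cell-surface VCAM-1 protein measured by ELISA.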 The settings on record: primary human endothelial cells (HUVEC); actives raise or lower the signal. The method, boiled down:
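HUVEC, 24 h post-dose; VCAM-1 by ELISA. Bidirectional curve fit vs DMSO baseline. Parallel SRB total-protein stain (0.1% SRB after 10% TCA fixation, 560 nm) for cytotoxicity.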

Read-out in assay [2]: Interferon-gamma inducible Protein 10 (IP10), CXCL10 (gene 3627)
The assay can be described thus: BSK_BE3C_IP10: BioMAP Diversity Plus: BE3C Assay for Interferon-gamma inducible Protein 10 (IP10) Biomarker Activity (AID 2283034). The settings on record: primary human bronchial epithelial cells; actives raise or lower the signal. The procedure, abridged:
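ELISA readout of IP-10 in BE3C system: primary human bronchial epithelial cells, 24 h post-dosing; bidirectional curve fit vs DMSO baseline.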

Read-out in assay [3]: Monokine induced gamma interferon (MIG), CXCL9 (gene 4283)
The assay can be described thus: BSK_BE3C_MIG: BioMAP Diversity Plus: BE3C Assay for Monokine induced gamma interferon (MIG) Biomarker Activity (AID 2283035).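 For outcome: MIG protein measured by ELISA in BE3C cultures after 24 h of dosing.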 The settings on record: primary human bronchial epithelial cells; actives raise or lower the signal. The procedure, abridged:
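Dose cells (human primary bronchial epithelial), incubate 24 h, quantify MIG by ELISA, then fit concentration–response in both directions relative to DMSO control.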

Read-out in assay [4]: Plasminogen activator inhibitor-1 (PAI1), SERPINE1 (gene 5054)
Briefly: BSK_BE3C_PAI1: BioMAP Diversity Plus: BE3C Assay for Plasminogen activator inhibitor-1 (PAI1) Biomarker Activity (AID 2283037). The settings on record: primary human bronchial epithelial cells; actives raise or lower the signal. The method, boiled down:
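ELISA read-out of PAI-1 from human bronchial epithelial primary cells, 24 h post-dosing; bidirectional curve fit vs DMSO baseline, gain or loss of signal scored.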

Read-out in assay [5]: urokinase plasminogen activator (uPA), PLAU (gene 5328)
Briefly: BSK_BE3C_uPA: BioMAP Diversity Plus: BE3C Assay for urokinase plasminogen activator (uPA) Biomarker Activity (AID 2283038).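 For outcome: uPA protein level quantified by ELISA in cell cultures; uPA read one day after compound addition.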 Conditions: primary human bronchial epithelial cells; actives raise or lower the signal. The method, boiled down:
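Using confluent primary human lung bronchial epithelial cultures, we dosed chemicals, waited 24 h, then ran a uPA ELISA, fitting bidirectionally against DMSO.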

Read-out in assay [6]: Urokinase-type plasminogen activator receptor (uPAR), PLAUR (gene 5329)
Briefly: BSK_BE3C_uPAR: BioMAP Diversity Plus: BE3C Assay for Urokinase-type plasminogen activator receptor (uPAR) Biomarker Activity (AID 2283039).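 For outcome: uPAR protein level measured by ELISA on the cells; cells exposed to compound for one day before measurement.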 The settings on record: primary human bronchial epithelial cells; actives raise or lower the signal. The method, boiled down:
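ELISA readout of uPAR on human lung primary bronchial epithelial cells, 24 h post-dosing. Bidirectional curve fit relative to DMSO vehicle baseline; gain or loss of signal both scored.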

Read-out in assay [7]: Interleukin-6 (IL6), IL6 (gene 3569)
The assay can be described thus: BSK_CASM3C_IL6: BioMAP Diversity Plus: CASM3C Assay for Interleukin-6 (IL6) Biomarker Activity for (AID 2283040). The settings on record: primary human coronary artery smooth muscle cells; actives raise or lower the signal.

Read-out in assay [8]: Tissue plasminogen activator (tPA), PLAT (gene 5327)
The assay can be described thus: BSK_BE3C_tPA: BioMAP Diversity Plus: BE3C Assay for Tissue plasminogen activator (tPA) Biomarker Activity (AID 2283041).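 For outcome: tPA level quantified by ELISA one day after compound addition.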 Conditions: primary human bronchial epithelial cells; actives raise or lower the signal. The procedure, abridged:
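ELISA read-out of tPA on human primary bronchial epithelial cells, 24 h post-dosing; bidirectional fit vs DMSO negative control/baseline.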

Read-out in assay [9]: Interleukin-8 (IL8), CXCL8 (gene 3576)
The assay can be described thus: BSK_CASM3C_IL8: BioMAP Diversity Plus: CASM3C Assay for Interleukin-8 (IL8) Biomarker Activity (AID 2283042).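 Note: IL-8 protein level quantified by ELISA.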 The settings on record: primary human coronary artery smooth muscle cells; actives raise or lower the signal.

Read-out in assay [10]: Human Leukocyte Antigen - DR isotype (HLADR), HLA-DRA (gene 3122)
Briefly: BSK_CASM3C_HLADR: BioMAP Diversity Plus: CASM3C Assay for Human Leukocyte Antigen - DR isotype (HLADR) Biomarker Activity (AID 2283043).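 Note: cell-surface HLA-DR protein level quantified by ELISA.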 The settings on record: primary human coronary artery smooth muscle cells; actives raise or lower the signal.

Read-out in assay [11]: Macrophage colony-stimulating factor (MCSF), CSF1 (gene 1435)
The assay can be described thus: BSK_CASM3C_MCSF: BioMAP Diversity Plus: CASM3C Assay for Macrophage colony-stimulating factor (MCSF) Biomarker Activity (AID 2283044).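 Note: M-CSF protein amount quantified by ELISA after 24 h exposure.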 Conditions: primary human coronary artery smooth muscle cells; actives raise or lower the signal.

Read-out in assay [12]: Low-density lipoprotein receptor (LDLR), LDLR (gene 3949)
Briefly: BSK_CASM3C_LDLR: BioMAP Diversity Plus: CASM3C Assay for Low-density lipoprotein receptor (LDLR) Biomarker Activity (AID 2283045).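 Note: LDLR protein level on the cell surface quantified by ELISA.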 Conditions: primary human coronary artery smooth muscle cells; actives raise or lower the signal.

Read-out in assay [13]: Monocyte Chemoattractant Protein-1 (MCP1), CCL2 (gene 6347)
The assay can be described thus: BSK_CASM3C_MCP1: BioMAP Diversity Plus: CASM3C Assay for Monocyte Chemoattractant Protein-1 (MCP1) Biomarker Activity (AID 2283046).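 Note: MCP-1 level quantified by ELISA 24 h after dosing.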 The settings on record: primary human coronary artery smooth muscle cells; actives raise or lower the signal.

The nature of assay [14]: BSK_CASM3C_Proliferation: Cell Proliferation Assessment in the BioMAP Diversity Plus: CASM3C Assay (AID 2283047).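 Note: sulforhodamine B total protein stain as relative cell number at 560 nm; sub-confluent cells exposed 48 h before staining; fitted both ways against DMSO so gain or loss of cell number.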 Conditions: primary human coronary artery smooth muscle cells.
Read-out in assay [15]: Monokine induced gamma interferon (MIG), CXCL9 (gene 4283)
The assay can be described thus: BSK_CASM3C_MIG: BioMAP Diversity Plus: CASM3C Assay for Monokine induced gamma interferon (MIG) Biomarker Activity (AID 2283048).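 Note: MIG protein level measured by ELISA.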 The settings on record: primary human coronary artery smooth muscle cells; actives raise or lower the signal.

Read-out in assay [16]: serum amyloid A (SAA), SAA1 (gene 6288)
Briefly: BSK_CASM3C_SAA: BioMAP Diversity Plus: CASM3C Assay for serum amyloid A (SAA) Biomarker Activity (AID 2283049).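 Note: SAA protein level quantified by ELISA.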 Conditions: primary human coronary artery smooth muscle cells; actives raise or lower the signal.

The nature of assay [17]: BSK_CASM3C_SRB: Viability Assessment in the BioMAP Diversity Plus: CASM3C Assay (AID 2283050).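 Note: total protein by SRB staining as cytotoxicity measure in parallel cultures; cells exposed to compound for 24 h.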 The settings on record: primary human coronary artery smooth muscle cells.
Read-out in assay [18]: Thrombomodulin, THBD (gene 7056)
The assay can be described thus: BSK_CASM3C_Thrombomodulin: BioMAP Diversity Plus: CASM3C Assay for Thrombomodulin Biomarker Activity (AID 2283051).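 Note: thrombomodulin protein level measured by ELISA 24 h after dosing.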 The settings on record: primary human coronary artery smooth muscle cells; actives raise or lower the signal.

Read-out in assay [19]: Tissue Factor, F3 (gene 2152)
Briefly: BSK_CASM3C_TissueFactor: BioMAP Diversity Plus: CASM3C Assay for Tissue Factor Biomarker Activity (AID 2283052).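 Note: cell surface tissue factor protein level read by ELISA.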 Conditions: primary human coronary artery smooth muscle cells; actives raise or lower the signal.

Read-out in assay [20]: Transforming growth factor beta 1 (TGFb1), TGFB1 (gene 7040)
The assay can be described thus: BSK_BE3C_TGFb1: BioMAP Diversity Plus: BE3C Assay for Transforming growth factor beta 1 (TGFb1) Biomarker Activity (AID 2283036;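 note: TGF-b1 protein level measured by ELISA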). Conditions: primary human bronchial epithelial cells; actives raise or lower the signal. The procedure, abridged: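 Read-out: ELISA for TGF-b1 in primary human bronchial epithelial cultures, 24 h post-dose. Bidirectional curve fitting vs DMSO control; gain or loss of signal both scored.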

For orientation: AC50 means the concentration at which the activity in the assay is half-maximal. Turning to `O=P(O)(O)CCC(F)(F)C(F)(F)C(F)(F)C(F)(F)C(F)(F)C(F)(F)F`, the outcome in assay [1], in assay [2], in assay [3], in assay [4], in assay [5] and in [6] was inactive. Besides, the outcome in [7], in [8], in assay [9], in [10], in [11] and in [12] was inactive. Moreover, the outcome in [13], in assay [14], in assay [15], in [16], in assay [17] and in assay [18] was inactive. The outcome in [19] was inactive. Also, the AC50 in assay [2] was 3210 nM (active).

For the compound `CS(=O)(=O)c1ccc([C@@H](CC2CCCC2)C(=O)Nc2cnccn2)cc1Cl`, the result in [1], in assay [3], in assay [20], in [5], in [6] and in assay [7] was inactive. Further, the result in assay [8], in [9], in assay [10], in [11], in [12] and in assay [13] was inactive. For the same compound, the outcome in [15], in assay [16], in assay [17], in assay [18] and in assay [19] was inactive. For the same compound, the AC50 in assay [2] is 31000 nM (active); in assay [4], 29200 nM (active); in assay [14], 26900 nM (active).

For `CN(C)c1ccc(C(=C2C=CC(=[N+](C)C)C=C2)c2ccccc2)cc1`, the AC50 is 16 nM (active) in assay [1]; 202 nM (active) in assay [2]; 561 nM (active) in assay [3]; 958 nM (active) in assay [5]; 186 nM (active) in assay [6]; 103 nM (active) in [7]. Further, the AC50 in [9] was 1980 nM (active); in [10] it was 39.2 nM (active); in assay [11], 825 nM (active); in assay [12], 32.3 nM (active); in assay [13], 61.5 nM (active); in assay [14], 553 nM (active). The AC50 in assay [15] is 1170 nM (active); in assay [16], 16.8 nM (active); in assay [17], 296 nM (active); in [18], 758 nM (active); in assay [19], 19.5 nM (active). The result in assay [20], in assay [4] and in assay [8] was inactive.

With `CC[N+](CC)(CC)Cc1ccccc1`, the result in assay [1], in assay [2], in [3], in [20], in [4] and in [5] was inactive. Also, the result in assay [6], in assay [8], in [9], in assay [10], in assay [11] and in assay [12] was inactive. In addition, the result in assay [13], in assay [14], in assay [15], in [16], in [17] and in [18] was inactive. The result in [19] was inactive. Also, the AC50 in assay [7] is 87.5 nM (active).

Turning to `C=CC(C)(CCC=C(C)C)OC(C)=O` (stereo not given), the AC50 in [1] was 30500 nM (active); in [2], 26600 nM (active); in assay [6] it was 27100 nM (active); in assay [8], 26300 nM (active); in [10] it was 32000 nM (active); in assay [11] it was 35800 nM (active). Besides, the AC50 is 26600 nM (active) in [13], 30600 nM (active) in [14], 28700 nM (active) in assay [16] and 32600 nM (active) in assay [17]. For the same compound, the outcome in assay [3], in assay [20], in [4], in [5], in assay [7] and in assay [9] was inactive. The result in assay [12], in [15], in [18] and in [19] was inactive.

Regarding `O=C(NCc1ncc(C(F)(F)F)cc1Cl)c1c(Cl)cccc1Cl`, the outcome in assay [1], in assay [2], in assay [3], in assay [20], in assay [4] and in assay [5] was inactive. In addition, the outcome in assay [6], in [7], in assay [8], in assay [9], in assay [10] and in assay [11] was inactive. Besides, the outcome in assay [12], in assay [13], in assay [14], in [15], in assay [16] and in assay [17] was inactive. The outcome in [18] and in [19] was inactive.
